The source of these data is PubChem BioAssay (Tox21).

Test [1] can be described thus: Nuclear factor erythroid 2-related factor 2/antioxidant responsive element (Nrf2/ARE) small molecule agonists: qHTS cell viability counter screen in human keratinocytes (AID 1919968; active = well fitted curve in the direction sought with a large enough effect in the repeat runs; an effect the other way counts as inactive or inconclusive; note: nearly all actives have a fitted effect of over 55% in size). The essentials: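 KeratinoSens HaCaT cells, 1,500/well, preincubated 5 h, then exposed to compounds in DMSO for 23 h at 37 C/5% CO2. Viability read as CellTiter-Fluor fluorescence after 1 h, in the same wells as the ARE-luciferase read.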
On the technique in general: Quantitative high-throughput screening tests each substance at several concentrations.

Test [2] can be described thus: Nuclear factor erythroid 2-related factor 2/antioxidant responsive element (Nrf2/ARE) small molecule agonists: luciferase reporter gene qHTS assay in human keratinocytes (AID 1919969). Note: nearly all actives have a fitted effect of over 35% in size. Note: potency is the fitted concentration of half-maximal effect. Background: A reporter such as luciferase makes a cellular process visible.
Test [3] deals with Gonadotropin-releasing hormone receptor (Homo sapiens) (UniProt P30968). The experiment in a line: Human gonadotropin-releasing hormone receptor (GnRHR) small molecule agonists, calcium flux assay in GnRHR-HEK293 cells (AID 1920063). Note: nearly all actives have a fitted effect of over 35% in size. The essentials: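 HEK293 cells stably expressing human GnRHR were dye-loaded for 1 h at 37 C. Compound was added in agonist mode and fluorescence (Ex/Em 480/540) recorded kinetically for 3 min. Fifteen concentrations, triplicates.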
Sequence of Gonadotropin-releasing hormone receptor (Homo sapiens) (P30968 whole entry, looked up): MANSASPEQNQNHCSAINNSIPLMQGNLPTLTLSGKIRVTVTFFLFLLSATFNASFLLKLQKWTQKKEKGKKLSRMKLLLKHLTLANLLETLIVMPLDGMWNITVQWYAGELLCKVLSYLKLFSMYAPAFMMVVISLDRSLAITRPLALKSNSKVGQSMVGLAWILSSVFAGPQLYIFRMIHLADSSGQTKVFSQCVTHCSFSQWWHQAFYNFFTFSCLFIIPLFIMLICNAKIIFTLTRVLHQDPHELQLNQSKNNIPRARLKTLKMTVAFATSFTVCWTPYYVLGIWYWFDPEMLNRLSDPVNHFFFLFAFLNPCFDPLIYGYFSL
(In general: Calcium flux is commonly read through the fluorescence of an indicator in the cells.)

The target of test [4] is KiSS-1 receptor (Homo sapiens) (UniProt Q969F8). The experiment in a line: Human kisspeptin (KISS1R) small molecule agonists, calcium flux assay in KISS1R-HEK293 cells (AID 1920064; active = well fitted curve in the direction sought with a large enough effect in the repeat runs; an effect the other way counts as inactive or inconclusive). The essentials:
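HEK293 cells stably expressing human KISS1R were loaded with calcium dye for 1 h at 37 C, then given compound; fluorescence (Ex/Em 480/540) was read kinetically for 3 min. Fifteen concentrations, triplicate.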

Test [5] is described as follows: G protein-coupled receptor (GPCR) small molecule agonists, calcium flux assay: HEK293 wild type cell line counter screen (AID 1920065). The essentials:
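Wild-type HEK293 cells plated 18 h, loaded with calcium dye 1 h at 37 C, then compounds added in agonist mode (ATP as positive control). Kinetic fluorescence Ex/Em 480/540 recorded 3 min at 1 sec intervals; 15 concentrations, triplicate.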

Test [6] is described as follows: p53 small molecule agonists, cell-based qHTS assay with human liver microsomes (AID 1963577). The method, boiled down: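 p53RE-bla reporter cells were pre-incubated 5 h at 37 C, then treated with compounds plus human liver microsomes (0.5 mg/mL final) and NADPH (0.5 mg/mL final) for 16 h at 37 C. Beta-lactamase activity was read by LiveBLAzer fluorescence after 2 h at room temperature.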

Test [7] can be described thus: p53 small molecule agonists, cell-based qHTS assay with rat liver microsomes (AID 1963578). The essentials: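 p53RE-bla cells were exposed to compounds together with rat liver microsomes (0.5 mg/mL final) and NADPH (0.5 mg/mL final) for 16 h at 37 C, then read by LiveBLAzer beta-lactamase fluorescence after 2 h at room temperature.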
A short description of test [8]: p53 small molecule agonists, cell-based qHTS assay with rat liver microsomes: qHTS cell viability counter screen (AID 1963580). Note: nearly all actives have a fitted effect of over 45% in size. The essentials:
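Viability is assessed in parallel with the p53 reporter read: HCT-116 p53RE-bla cells receive compounds plus rat microsomes and NADPH (0.5 mg/mL final apiece), incubate 16 h at 37 C, and then CellTiter-Glo luminescence is recorded.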

The nature of test [9]: p53 small molecule agonists, cell-based qHTS assay (AID 1963582; active = well fitted activation curve with a large enough effect in the signal ratio in the repeat runs, not every such curve was filed as active; the % refers to the signal ratio). The method, boiled down: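 p53RE-bla reporter cells, compounds added in DMSO after 5 h plating, incubated 16 h at 37 C. Beta-lactamase read via 2 h room-temperature LiveBLAzer B/G FRET substrate, fluorescence intensity.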
Test [10] has as its target 5-hydroxytryptamine receptor 2A (Homo sapiens) (UniProt P28223). Briefly: 5-hydroxytryptamine receptor 2A (HTR2A) small molecule antagonists, cell-based qHTS assay (AID 1963586). Note: nearly all actives have a fitted effect of over 45% in size. Note: potency is the fitted concentration of half-maximal effect. The essentials: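 Antagonist-mode intracellular calcium assay: DOI (4 nM) added after 5 min compound pre-incubation at room temperature to dye-loaded HTR2A-CHO cells. Fluorescence followed for 3 min, sampled every second.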

For test [11] the target is unchanged. The experiment in a line: 5-hydroxytryptamine receptor 2A (HTR2A) small molecule agonists, cell-based qHTS assay (AID 1963587). Note: nearly all actives have a fitted effect of over 30% in size. The method, boiled down:
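CHO cells stably expressing human HTR2A, plated 18 h, loaded with calcium dye 1 h at 37 C. Agonist mode: compounds added and intracellular calcium fluorescence recorded kinetically for 2 min at 1 sec intervals.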

Test [12] deals with Muscarinic acetylcholine receptor M1 (Homo sapiens) (UniProt P11229). The experiment in a line: Cholinergic receptor muscarinic 1 (CHRM1) small molecule agonists, cell-based qHTS assay (AID 1963589). Note: nearly all actives have a fitted effect of over 35% in size. The essentials: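 CHO cells stably expressing human CHRM1 were loaded with calcium dye for 1 h at 37 C, then compound was added in agonist mode. Intracellular calcium fluorescence was followed kinetically at 1 s intervals. Fifteen concentrations were tested in three independent runs.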
Sequence of Muscarinic acetylcholine receptor M1 (Homo sapiens) (P11229 whole entry, looked up): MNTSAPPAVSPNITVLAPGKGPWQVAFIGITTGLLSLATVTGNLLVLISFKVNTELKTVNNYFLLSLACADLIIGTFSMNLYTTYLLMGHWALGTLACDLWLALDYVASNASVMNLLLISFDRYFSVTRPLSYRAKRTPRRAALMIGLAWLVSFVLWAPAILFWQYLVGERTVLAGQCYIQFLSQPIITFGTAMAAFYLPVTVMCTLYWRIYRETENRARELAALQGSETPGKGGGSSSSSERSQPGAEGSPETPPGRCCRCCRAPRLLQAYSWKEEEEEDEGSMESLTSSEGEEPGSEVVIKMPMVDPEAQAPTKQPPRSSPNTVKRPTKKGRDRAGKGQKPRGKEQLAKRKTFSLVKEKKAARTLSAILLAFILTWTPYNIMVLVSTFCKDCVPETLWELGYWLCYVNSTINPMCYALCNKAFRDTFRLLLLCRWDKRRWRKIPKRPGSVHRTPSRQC

Test [13] in a line: cAMP Responsive Elements (CRE) small molecule agonists, cell-based qHTS assay (AID 1963590). The method, boiled down:
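CRE-bla HEK 293T cells, 2,000/well in DMEM with 10% dialyzed FBS and 25 mM HEPES, pre-incubated 18 h at 37 C, then exposed to compound 3 h at 37 C. Beta-lactamase reporter read with LiveBLAzer B/G FRET substrate after 2 h at room temperature.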

Test [14] can be described thus: cAMP Responsive Elements (CRE) small molecule antagonists, cell-based qHTS assay (AID 1963591; active = well fitted inhibition curve with a large enough effect in the signal ratio in the repeat runs, not every such curve was filed as active; the % refers to the signal ratio). The essentials:
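CRE-bla HEK293T cells plated 18 h, then given compound plus NKH477 at 0.25 uM final for 3 h at 37C. Beta-lactamase reporter read with LiveBLAzer B/G FRET substrate after 2 h at room temperature.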

Test [15] has as its target Beta-2 adrenergic receptor (Homo sapiens) (UniProt P07550). The experiment in a line: Adrenergic beta2 receptor (ADRB2) small molecule antagonists, cell-based qHTS assay (AID 1963592). Note: series mostly up to about 92 µM; nearly all actives have a fitted effect of over 50% in size. The essentials: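 Cells (CHO, stable ADRB2 overexpression) incubated 18-20hr at 37C; compounds added from DMSO; agonist mix (1nM isoproterenol, 100uM IBMX, 25uM Ro-20-1724) added; 0.5hr RT; d2-cAMP and anti-cAMP-cryptate added; 1hr RT; 665/615 nm read.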

The target of test [16] is D(2) dopamine receptor (Homo sapiens) (UniProt P14416). The experiment in a line: Dopamine D2 receptor (DRD2) small molecule agonists, cell-based qHTS assay (AID 1963594). Note: nearly all actives have a fitted effect of over 35% in size. Note: potency is the fitted concentration of half-maximal effect. The method, boiled down:
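HEK293 cells stably expressing human DRD2, pre-treated with PDE inhibitor Ro20-1724 (0.1 mM final) and compound 10 min at room temperature, then stimulated with NKH477 (200nM […]) for 30 min. cAMP read by HTRF (665/620 nm).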

Test [17] is described as follows: p53 small molecule agonists, cell-based qHTS assay: qHTS cell viability counter screen (AID 1963581). Note: nearly all actives have a fitted effect of over 45% in size. The essentials: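 p53RE-bla HCT-116 cells, compounds added 5 h after plating and incubated 16 h at 37 C. Cytotoxicity measured in the same wells as intracellular ATP by CellTiter-Glo luminescence after 30 min at room temperature.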
The target of test [18] is Muscarinic acetylcholine receptor M1 (Homo sapiens) (UniProt P11229). The experiment in a line: Cholinergic receptor muscarinic 1 (CHRM1) small molecule antagonists, cell-based qHTS assay (AID 1963588). Note: nearly all actives have a fitted effect of over 40% in size. The method, boiled down: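 CHRM1-CHO calcium-flux assay, antagonist mode. Cells were seeded 18 h, dye-loaded 1 h at 37 C and given compound for 5 min at RT, then acetylcholine was added at 50nM. FDSS fluorescence was read 3 min; 15 concentrations, three runs.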

The target of test [19] is D(2) dopamine receptor (Homo sapiens) (UniProt P14416). The experiment in a line: Dopamine D2 receptor (DRD2) small molecule antagonists, cell-based qHTS assay (AID 1963595; active = well fitted inhibition curve with a large enough effect in the signal ratio in the repeat runs, with a control signal flat; the % refers to the signal ratio). The method, boiled down: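 HTRF cAMP read-out at 665 and 620 nm emission (340 nm excitation). Antagonist mode: compounds were tested against 12 nM quinpirole in DRD2-HEK293 cells, with 200 nM NKH477 raising cAMP and 0.1 mM Ro20-1724 blocking its breakdown.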
Sequence of D(2) dopamine receptor (Homo sapiens) (P14416 whole entry, looked up): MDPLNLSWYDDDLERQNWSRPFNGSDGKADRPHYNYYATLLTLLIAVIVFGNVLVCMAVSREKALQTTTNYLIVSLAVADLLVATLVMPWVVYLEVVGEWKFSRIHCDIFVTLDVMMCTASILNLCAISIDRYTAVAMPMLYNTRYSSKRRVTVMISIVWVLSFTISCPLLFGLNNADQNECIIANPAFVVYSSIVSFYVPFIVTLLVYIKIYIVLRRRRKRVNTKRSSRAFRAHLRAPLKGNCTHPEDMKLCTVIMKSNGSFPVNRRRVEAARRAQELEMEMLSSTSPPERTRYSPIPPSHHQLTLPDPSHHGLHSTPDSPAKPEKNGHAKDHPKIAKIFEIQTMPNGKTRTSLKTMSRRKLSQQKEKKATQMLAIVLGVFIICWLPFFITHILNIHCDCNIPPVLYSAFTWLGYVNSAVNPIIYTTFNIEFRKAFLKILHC

The target in test [20] is Beta-2 adrenergic receptor (Homo sapiens) (UniProt P07550). Briefly: Adrenergic beta2 receptor (ADRB2) small molecule agonists, cell-based qHTS assay (AID 1963593).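 Note: CHO cells stably overexpressing human ADRB2.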 The essentials: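 CHO cells stably over-expressing ADRB2 were plated overnight at 37C, then dosed with compounds plus a stimulation mix containing 100uM IBMX and 25uM Ro-20-1724 for 0.5hr at room temperature. cAMP was measured by HTRF competition, 1hr.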
Sequence of Beta-2 adrenergic receptor (Homo sapiens) (P07550 whole entry, looked up): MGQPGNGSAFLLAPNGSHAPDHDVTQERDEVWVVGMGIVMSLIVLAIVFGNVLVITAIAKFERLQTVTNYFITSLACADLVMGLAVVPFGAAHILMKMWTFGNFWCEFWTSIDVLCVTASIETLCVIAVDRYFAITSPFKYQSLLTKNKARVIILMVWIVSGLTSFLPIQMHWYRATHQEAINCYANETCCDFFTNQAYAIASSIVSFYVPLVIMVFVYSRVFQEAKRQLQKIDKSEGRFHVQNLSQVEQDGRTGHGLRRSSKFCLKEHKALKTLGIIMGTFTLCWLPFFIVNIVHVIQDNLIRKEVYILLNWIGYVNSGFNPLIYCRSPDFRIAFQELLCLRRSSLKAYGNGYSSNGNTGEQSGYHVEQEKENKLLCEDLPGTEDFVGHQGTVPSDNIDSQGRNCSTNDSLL

Values without a mark were called inactive. Inconclusive results are not listed. The source made the active and inactive calls. Unless noted, calls come from the whole dose curve.

Sequence of 5-hydroxytryptamine receptor 2A (Homo sapiens) (P28223 whole entry, looked up): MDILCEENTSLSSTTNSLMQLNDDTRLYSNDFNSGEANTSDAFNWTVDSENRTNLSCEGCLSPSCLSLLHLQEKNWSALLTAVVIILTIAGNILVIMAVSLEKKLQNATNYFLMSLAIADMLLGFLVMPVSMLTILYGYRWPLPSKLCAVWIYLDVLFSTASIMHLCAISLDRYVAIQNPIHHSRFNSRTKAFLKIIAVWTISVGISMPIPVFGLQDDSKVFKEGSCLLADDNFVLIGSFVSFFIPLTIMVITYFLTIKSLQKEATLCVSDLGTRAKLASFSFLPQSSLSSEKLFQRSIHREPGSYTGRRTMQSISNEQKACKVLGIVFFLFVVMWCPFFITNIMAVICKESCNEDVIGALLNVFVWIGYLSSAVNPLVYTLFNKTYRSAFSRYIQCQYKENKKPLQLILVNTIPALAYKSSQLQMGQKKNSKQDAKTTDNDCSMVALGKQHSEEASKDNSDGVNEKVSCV
Sequence of KiSS-1 receptor (Homo sapiens) (Q969F8 whole entry, looked up): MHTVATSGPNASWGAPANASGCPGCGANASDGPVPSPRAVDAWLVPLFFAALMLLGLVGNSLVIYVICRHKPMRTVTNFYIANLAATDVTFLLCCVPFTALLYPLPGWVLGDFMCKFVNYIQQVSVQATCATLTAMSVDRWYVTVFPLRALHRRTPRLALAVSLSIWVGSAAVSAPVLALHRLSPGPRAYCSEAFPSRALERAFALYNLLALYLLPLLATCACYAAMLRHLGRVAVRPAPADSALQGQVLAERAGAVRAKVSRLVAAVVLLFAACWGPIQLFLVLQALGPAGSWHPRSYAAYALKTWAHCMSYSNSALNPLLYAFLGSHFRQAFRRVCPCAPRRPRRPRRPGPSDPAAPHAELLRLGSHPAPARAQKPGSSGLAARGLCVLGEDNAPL

Regarding `CN(C)CCN1CCN(c2cccc(Cl)c2)C1=O`, the Potency entry in [1], in test [2], in test [3], in test [6], in [7] and in test [8] was “inactive” each time. In addition, the Potency result in [9], in test [11], in test [12], in test [13], in [14] and in test [15] was “inactive” each time. In addition, the result in test [4] and in test [5] was inactive. Moreover, the Potency in test [10] is 1.83 µM (active); in test [16], 13.3 µM (active).
Turning to `OC[C@H](Cc1cccc(O)c1)[C@H](CO)Cc1cccc(O)c1`, the Potency result in test [1], in test [2], in [3], in [6], in test [7] and in [17] was “inactive” in each case. Further, the Potency result in test [9], in test [10], in test [11], in [18], in test [12] and in test [13] was “inactive” throughout. Further, the Potency entry in [14], in [15], in test [16] and in test [19] was “inactive” throughout. Also, the outcome in test [4] and in [5] was inactive.
`CN(C)CCN1C(=O)c2ccccc2N(C)c2ccccc21`: the Potency result in [1], in test [2], in test [3], in test [6], in test [7] and in test [8] was “inactive” each time. Moreover, the Potency entry in test [11], in test [12], in test [13], in [14], in test [15] and in test [16] was “inactive” throughout. For the same compound, the Potency result in test [19] was “inactive”. In addition, the result in test [4] and in test [5] was inactive.
As to `N#Cc1cscn1`, the Potency result in [1], in test [2], in [3], in test [6], in [7] and in [17] was “inactive” in each case. Also, the Potency entry in [9], in test [10], in [18], in [12], in [13] and in test [14] was “inactive” each time. The Potency entry in [16] and in [19] was “inactive” each time. Besides, the outcome in [4] and in test [5] was inactive.
Take `CN(C)C/C=C(/c1ccc(Br)cc1)c1cccnc1`: the Potency result in test [1], in test [2], in [3], in [6], in test [7] and in [17] was “inactive” throughout. The Potency entry in [9], in [10], in test [11], in test [18], in test [12] and in test [13] was “inactive” throughout. The Potency entry in [14] and in test [20] was “inactive” each time. For the same compound, the result in test [4] and in test [5] was inactive.
As to `CN1CCN(c2c(F)cc3c(=O)c(C(=O)O)cn4c3c2SCC4)CC1`, the Potency entry in test [1], in [2], in test [3], in [6], in test [7] and in test [8] was “inactive” throughout. Moreover, the Potency result in test [10], in [11], in test [18], in test [12], in [15] and in test [19] was “inactive” each time. The outcome in test [4] and in [5] was inactive.
Turning to `Cc1ccc(Cl)c(OCC(O)CNC(C)(C)C)c1` (stereo not drawn), the Potency entry in test [1], in [2], in test [3], in test [6], in [7] and in [8] was “inactive” each time. Besides, the Potency entry in test [9], in test [11], in test [18], in test [12], in test [13] and in test [16] was “inactive” in each case. For the same compound, the Potency result in [19] is “inactive”. Also, the outcome in test [4] and in test [5] was inactive.
Consider `CC(C)c1ccc2sc3ccccc3c(=O)c2c1`, for which the Potency entry in test [1], in [3], in [6], in test [7], in test [17] and in test [10] was “inactive” in each case. Besides, the Potency entry in test [18], in test [12], in test [15] and in [16] was “inactive” each time. Moreover, the Potency in test [2] was 68.6 µM (active). Further, the result in [4] and in test [5] was inactive.
